Screen size: about 100,000 compounds; about 250 (0.25%) were called active. Inconclusive results (about 7%) are left out. Calls come from the whole dose curve; as a rule, active = well fitted inhibition curve with a large enough effect; inconclusive = small, poorly fitted or top-dose-only effect; inactive = flat fitted curve, though single readings scatter. The sample as a whole holds a higher share of actives than the screen did.
Target: Alanine aminotransferase 2 (Homo sapiens) (UniProt Q8TD30)
Test: Primary qHTS assay for inhibitors of Glutamate pyruvate transaminase 2 (GPT2); note: nearly all actives have a fitted effect of over 60% in size
Conditions: Recombinant GPT2, coupled pyruvate oxidase/HRP Amplex Red fluorescence; series mostly up to 57.7 µM; activity change, negative = inhibition: at the top concentration
Experimental: Assay Provider: Zhenghe John Wang Ph.D.
Case Western Reserve University, Cleveland OH
Glutamate pyruvate transaminase 2 (GPT2) catalyzes the reversible transamination of glutamate and pyruvate to provide a-ketoglutarate and alanine. We have optimized an assay for GPT2 enzymatic activity that couples pyruvate formation to detection of fluorescence using an established pyruvate oxidase/horseradish peroxidase / Amplex Red system.
Screening conditions were 250uM a-KG, 2mM L-alanine, and 10ng/uL GPT2 in […] of solution; 10uL of Amplex reaction mix (outlined below) were added so that final concentrations of Amplex reagents in 50uL were 0.2mM ThPP, 0.2U/mL PO and HRP, and 50uM Amplex.
NOTE: The volume of GPT2 in the system depends on the activity of it. The activity is different every batch. You need to test the activity before the assay. For full plate assay with automation, plate 20uL of GPT2 buffer to pin into, then add 10uL of GPT2 dilution followed immediately by 10uL of substrate dilution. 2 Columns of the plate were devoted to GPT2 buffer ([…] PH7.5, 0.0001% Tween) + 50uM AOA (known GPT2 inhibitor) to serve as a positive control. Complete the assay as normal. Amplex-red buffer: […] PH7.5, 1 mM EDTA, 1 mM MgCl2.
1. Combine a-KG and L-alanine at desired concentrations and incubate for at least 10 minutes at 37C. Stocks of L-alanine and a-KG are diluted in distilled water. However, the stocks were diluted in GPT2 buffer for the assay.
2. Prepare GPT2 dilution at the desired concentration in GPT2 buffer.
3. Plate 40uL of GPT2 dilution with 40uL of substrate dilution and let incubate for 30 minutes at room temperature.
4. Add 20uL of Amplex reaction mix prepared as follows: 1.5uL 200U/mL Horseradish Peroxidase, 200mM Thiamine Pyrophosphate, 200U/mL Pyruvate Oxidase; 7.5uL 10mM Amplex Red; 288uL Amplex Buffer.
5. Incubate for 30 minutes at room temperature in the dark, then image using AM_Amplex_Fluorescence on plate reader nearest the window.
% is set by controls: 0 for no effect and ±100 for the full control effect; potency is the fitted concentration of half-maximal effect.

Alanine aminotransferase 2 (Homo sapiens), sequence (Q8TD30 whole entry, looked up): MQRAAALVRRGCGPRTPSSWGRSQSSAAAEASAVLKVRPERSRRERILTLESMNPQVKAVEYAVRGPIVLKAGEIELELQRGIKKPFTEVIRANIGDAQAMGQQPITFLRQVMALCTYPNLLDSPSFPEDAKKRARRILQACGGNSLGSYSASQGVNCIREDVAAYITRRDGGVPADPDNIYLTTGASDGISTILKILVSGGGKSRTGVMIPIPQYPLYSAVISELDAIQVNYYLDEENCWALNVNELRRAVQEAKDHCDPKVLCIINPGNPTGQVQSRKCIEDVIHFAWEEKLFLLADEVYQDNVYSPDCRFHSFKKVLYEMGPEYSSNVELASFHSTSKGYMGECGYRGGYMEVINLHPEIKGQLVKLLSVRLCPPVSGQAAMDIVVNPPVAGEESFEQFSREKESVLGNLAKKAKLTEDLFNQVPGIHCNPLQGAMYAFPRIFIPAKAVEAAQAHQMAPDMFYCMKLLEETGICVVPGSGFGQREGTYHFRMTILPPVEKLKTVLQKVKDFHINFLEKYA

| Structure (SMILES) | outcome | activity change, negative = inhibition | Potency |
| --- | --- | --- | --- |
| CC(=O)Nc1ccc(C2(C(=O)NCc3ccc(Cl)cc3)CCC2)cc1 | inactive | – | – |
| Cc1cc2ncc(C(=O)NCC3CC3)cn2n1 | – | -7.15% [at 88.5 µM] (inactive) | – |
| Cc1ccccc1-c1cn(C)c(=O)n2cc(CNc3ccccc3)nc12 | – | 0.941% [at 88.5 µM] (inactive) | – |
| COc1cccc(-c2ccc(C(=O)N3CCC(NC(=O)Cc4ccc(F)cc4)CC3)cc2)c1 | inactive | – | – |
| Cc1noc(C)c1CCCNC(=O)c1ccc(N(C)C2CCOC2)nc1 (centres undefined) | inactive | – | – |
| Cc1ccc(C(=O)N2CCCC(c3nc(-c4ccccc4)no3)CCNC(=O)CC2)cn1 (centres undefined) | – | -3.36% (inactive) | – |
| CCCNC(=O)N1CCCCC1c1nc(CCOc2ccc(F)cc2)no1 (centres undefined) | – | -7.85% (inactive) | – |
| CC(C)NC(=O)N1Cc2[nH]cnc2C[C@H]1c1nc(-c2ccc3c(c2)OCO3)no1 | inactive [at 88.5 µM] | – | – |
| O=C(NCc1cccc(Cl)c1)c1ccc2nnc(Cc3ccc(Cl)cc3)n2c1 | – | 1.38% (inactive) | – |
| COC(=O)[C@@H]1Cc2ncn(Cc3ccc(Cl)cc3)c2CN1Cc1ccc(N(C)C)cc1 | – | 2.35% (inactive) | – |
| CC[C@@H]1Cc2cc(O)ccc2C2=C1c1ccc(O)cc1C[C@H]2CC | – | – | 11.2 µM (active) |
| Cc1nc(-c2c3n(c(=O)n(Cc4ccc(F)c(F)c4)c2=O)CCCC3)no1 | – | -0.648% (inactive) | – |
| COc1cc2c(cc1CN1C[C@H]3CC[C@@H]1CN(C(=O)c1cnccn1)C3)CCC2 | – | -13.2% (inactive) | – |
| COc1ccc(-n2cccn2)c(CN2CCC3(CCNC(=O)CC3)CC2)c1 | inactive | – | – |
| O=C(NCc1ccc(Cl)nc1)c1ccn2cncc2c1 | – | 0.404% [at 88.5 µM] (inactive) | – |
| CCC1=C(C(=O)OC)C(c2ccccc2)N2C(CC(=O)N3CCCC3)=CSC2=N1 (centres undefined) | inactive | – | – |
| O=C(c1cnccn1)N1CCC(N2C(=O)C(OCC3CC3)C23CCOCC3)CC1 (centres undefined) | – | -7.16% (inactive) | – |
| Cc1noc(C)c1S(=O)(=O)N1CCC(c2noc(-c3ccncc3)n2)C1 (centres undefined) | inactive | – | – |
| O=C(NCCc1ccccc1F)c1cn2cc(-c3cccc(C(F)(F)F)c3)sc2n1 | inactive | – | – |
| O=C(CC1CCN(C(=O)c2ccco2)C1)N1CCOCC1 (centres undefined) | – | -3.27% (inactive) | – |
| O=C(c1cncc(Br)c1)N1CCC(Cc2nc(C3CCOCC3)no2)CC1 | inactive | – | – |
| O=C1NC2(CCN(Cc3ccc(F)cc3)C2)OCc2ccccc21 (centres undefined) | inactive [at 88.5 µM] | – | – |
| O=C(c1ccc2c(c1)CCCO2)N1CCCn2nc(C(O)C3CCC3)cc2C1 (centres undefined) | inactive | – | – |
| C#CCNC(=O)c1cn2cc(-c3ccccc3)sc2n1 | inactive [at 88.5 µM] | – | – |
| O=C1[C@H]2CN(Cc3ccc(Cl)c(F)c3)C[C@H]2C(=O)N1CCc1ccccc1 | inactive | – | – |
| COc1ccc(C(=O)N2C[C@@H](F)[C@@H](OCc3nc4ccc(C(F)(F)F)cc4[nH]3)C2)cc1 | – | -4.76% (inactive) | – |
| O=C(C1CC=CCC1)N1CC(c2noc(C3CCCN3CC3CC3)n2)C1 (centres undefined) | inactive | – | – |

| Structure (SMILES) | outcome | activity change, negative = inhibition | Potency |
| --- | --- | --- | --- |
| COc1cccc(NC(=O)O[C@@H]2CO[C@H]3[C@@H]2OC[C@@H]3Nc2nccc(-c3cccs3)n2)c1 | – | -1.4% (inactive) | – |
| O=C(NCCc1ccccc1)C1CN(C2CCCCC2)C(=O)N1 (centres undefined) | – | 2.65% [at 88.5 µM] (inactive) | – |
| Cc1cc(C)cc(C(=O)NC2CCN(c3cnn(C)c(=O)c3)CC2)c1 | inactive | – | – |
| Cc1ccncc1C(=O)N1CCC(Cn2c(C)cnc2-c2cccnc2)CC1 | – | -12.9% (inactive) | – |
| CC(C)Cc1cc(CNc2nc(C(C)(C)C)nc3c2cnn3C)no1 | – | -29.9% (inactive) | – |
| CC(=O)N[C@@H]1C=C(C(=O)N[C@H](CC(C)C)C(N)=O)C[C@@H](O)[C@@H]1O | – | -4.69% [at 88.5 µM] (inactive) | – |
| CCC(=O)N1CCCC(Cc2ncc(C)n2C(C)C)C1 (centres undefined) | – | 4.66% (inactive) | – |
| CN1CCOC[C@H]2CCN(C(=O)c3ccsc3)C[C@H]21 | inactive | – | – |
| CC(C)(O)CCc1ccc(C(=O)N2CCOc3ccc(Cl)cc3C2)cc1 | – | -18.3% (inactive) | – |
| CCCNC(=O)N1CCn2nnc(CCC(=O)N3CCOCC3)c2C1 | – | 0.613% (inactive) | – |
| COCCC1(NS(C)(=O)=O)CCN(S(=O)(=O)c2ccc3c(c2)OCCO3)CC1 | inactive | – | – |
| O=C1NC2(Cc3ccccc31)CN(Cc1ccc(F)cc1)C2 | inactive [at 88.5 µM] | – | – |
| O=S(=O)(c1ccc(F)cc1)N1CCCC(Cc2noc(-c3ccccc3)n2)C1 (centres undefined) | inactive | – | – |
| O[C@@H]1C[C@@H](c2nc(-c3cccnc3)no2)N(Cc2cccs2)C1 | – | -4.15% [at 88.5 µM] (inactive) | – |
| Cc1cc(C)c(C(=O)N2CCOC(Cc3ccc(F)cc3)C2)o1 (centres undefined) | – | 1.05% (inactive) | – |
| COc1cccc(N2C(=O)NC(=NC3CCCCC3)C23CCN(CC2CCCCC2)CC3)c1 | – | -2.84% (inactive) | – |
| O=C(c1ccc(F)cc1)N1CCCC(C(=O)N2CCCC2c2nc3ccncc3[nH]2)C1 (centres undefined) | – | 2.57% (inactive) | – |
| CC(C)(O)CCc1cccc(C(=O)NC2CCN(c3ncccc3C#N)CC2)c1 | – | -5.56% (inactive) | – |
| O=C1CC(c2noc(-c3cc(Cl)ccc3F)n2)CN1c1ccc(F)cc1 (centres undefined) | inactive | – | – |
| CCOc1ccc(CCCC(=O)N2CC[C@@](C)(O)[C@@H](O)C2)cc1C | – | 3.96% (inactive) | – |
| Cc1ccc(C(=O)N2CC(n3c(C)cnc3-c3ccccc3)C2)cn1 | inactive | – | – |
| C#CCN(Cc1nc(-c2cc(OC)ccc2F)oc1C)C1CCCCC1 | inactive | – | – |
| Cn1nccc1-c1cccc(-c2nc(N3CCOCC3)n(C)n2)c1 | – | -1.34% (inactive) | – |
| CN(C)C(=O)NC1CCN(c2nc3ncccc3o2)CC1 | inactive [at 88.5 µM] | – | – |
| O=C(c1ccc(C(F)(F)F)s1)N1CCCN(c2nnc3ccccn23)CC1 | – | -8.08% (inactive) | – |
| COc1ccccc1-c1ccc2c(C(=O)NCCc3ccc(Cl)cc3)nn(C)c2n1 | – | -16.6% (inactive) | – |
| O=C1NC(C(=O)NCc2ccccn2)Cn2cccc21 (centres undefined) | inactive | – | – |

From PubChem BioAssay AID1671188 (National Center for Advancing Translational Sciences (NCATS), 2021)
